In the supplement of paper PMC9337992:
± gives the standard deviation of the averaged measurements.

tested on: MDAMB231; experiment: cell proliferation (confluence) relative to DMSO control; higher = less growth inhibition; conditions: 5 uM; 6 d
Description: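 Epigenetic chemical probe screen: 15 TNBC cell lines, 500 cells per well in 384-well plates, treated with 5 uM of each of 36 SGC probes for 6 d. Confluency was imaged by IncuCyte ZOOM and normalised to DMSO control wells. Four replicate wells per compound.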

Structure (SMILES)	cell proliferation
COc1ccccc1S(=O)(=O)Nc1ccc2c(c1)CN(C)C(=O)N2	67.9 ± 8.3%
Cc1cc(=O)n(C)c2cc(N3C(=O)CC[C@H](NS(=O)(=O)CC(C)C)[C@H]3c3ccc(Cl)cc3)ccc12	95.9 ± 3.5%
CN(C)[C@H]1CN(C2CCc3cccc(F)c32)C[C@@H]1c1ccc(N2CCN(S(C)(=O)=O)CC2)cc1 (some centres not stated)	99.19 ± 0.27%
O=C(c1ccc(C(=O)N2CCC(N3CCCC3)CC2)c(Nc2ccccc2)c1)N1CCC(N2CCCC2)CC1	99.13 ± 0.17%
COc1cc2c(cc1OCCCN1CCCC1)N=C(N)C21CCC1	96 ± 1.6%
CCCc1cc(C)[nH]c(=O)c1CNC(=O)c1cc(-c2ccnc(N3CCN(C)CC3)c2)cc2c1cnn2C(C)C	99.683 ± 0.051%
CCOC(=O)CCNc1cc(N2CCc3ccccc3CC2)nc(-c2ccccn2)n1	31.7 ± 7.8%
CC[C@H](C)n1cc(C)c2c(C(=O)NCc3c(C)cc(C)[nH]c3=O)cc(-c3ccc(N4CCNCC4)nc3)cc21	98.5 ± 1.6%
COc1ccccc1C(=O)Nc1cc2c(cc1N1CCCC1)n(C)c(=O)n2C	91.8 ± 5.7%
O=C(NCC(=O)N1CCCC1)Nc1ccc2cnccc2c1	81.5 ± 7.2%
CCCOc1ccn2c(C(C)=O)cc(-c3ccccc3S(C)(=O)=O)c2c1	96.7 ± 2.7%
O=C(/C=C/N1C[C@H]2C[C@@H]1CN2c1ccccn1)c1ccccc1O	99.17 ± 0.39%
COc1c(C)cc(NC(=O)c2nn(Cc3ccc(F)cc3)c3c2CN(C(=O)c2ccc[nH]2)C[C@]3(C)C(N)=O)cc1C	95.7 ± 2.2%
CCCc1cc(C)n(C)c(=O)c1CN(C)C(=O)c1cc(-c2ccc(N3CCN(C(C)C)CC3)nc2)cc2c1cnn2C(C)C	99.29 ± 0.32%
CC(C)Oc1ccc(-c2c[nH]cc2CN(C)CCO)cc1	86.1 ± 7.1%
Clc1cc2c(NC3CCCC3)nnc(-c3ccncc3)c2cc1Cl	98.72 ± 0.35%

Structure (SMILES)	cell proliferation
CNCCN1CCC(OCc2ccccc2)CC1	82 ± 5.4%
CC(C)Oc1ccc(-c2c[nH]cc2CN(C)CCN)cc1	46.8 ± 5.9%
CC(C)N(CCCNC(=O)Nc1ccc(C(C)(C)C)cc1)C[C@H]1O[C@@H](n2cc(Br)c3c(N)ncnc32)[C@H](O)[C@@H]1O	99.63 ± 0.16%
O=C([C@@H](Cc1cccc(C(F)(F)F)c1)NS(=O)(=O)c1cc(F)c2c(c1)CCNC2)N1CCCC1	87 ± 14%
COc1cc(-c2cn(C)c(=O)c3cnccc23)c(OC)cc1CN(C)C	96.6 ± 1.5%
COc1ccc(CCc2nc3cc(-c4c(C)noc4C)ccc3n2C[C@H](C)N2CCOCC2)cc1Cl	90.9 ± 1.5%
Cc1nnc2c3ccccc3c(N[C@@H](C)[C@H](c3ccccc3)N(C)C)nn12 [L-moses]	88.6 ± 8.2%
COc1cc(C#N)ccc1S(=O)(=O)Nc1ccc2c(c1)cc(C)c(=O)n2C	95.9 ± 4.5%
CCOC(=O)CCNc1cc(N2CCc3ccccc3CC2)nc(-c2cccnc2)n1	98.88 ± 0.33%
CCn1cc(-c2cccc(C(F)(F)F)c2)c2sc(C(=N)NC3CCS(=O)(=O)CC3)cc2c1=O	89.7 ± 4%
Cn1cc(CCn2cnc(-c3cnn(C)c3)c2-c2ccc(C#N)cc2)cn1	96.4 ± 3.1%
CCCc1cc(C)[nH]c(=O)c1CNC(=O)c1cc(-c2ccc(N3CCN(C(C)C)CC3)nc2)cc2c1cnn2C(C)C	57.1 ± 6.4%
O=C(NC[C@H](O)CN1CCc2ccccc2C1)c1ccnc(NC2CCC2)c1	45 ± 5.1%
CCC(=O)N1CCOc2c(cc(-c3ccc(OC)c(OC)c3)cc2OC[C@H]2CCCN(C)C2)C1	79.2 ± 5.1%
COc1cc2c(NC3CCN(C(C)C)CC3)nc(C3CCCCC3)nc2cc1OCCCN1CCCC1	99.05 ± 0.52%
CCN(C(=O)CO)[C@H]1CN(/C(=N\C#N)Nc2cccc(OC(F)F)c2)N=C1c1ccc(Cl)c(Cl)c1	98.31 ± 0.72%
